Experiment in all cases: PBM binding z-score (relative to random genomic background probes); higher = stronger binding; sequences stand for … in GC…GCGATTGACAGCGTAGAATGAAGG
Test [1] has as its system FXR:RXRa (NR concentration 270 nM, RXRa partner concentration 90 nM). The method in brief:
(§1)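 Probes were double-stranded and carried 34-nt variable regions with direct-repeat seeds, single-nucleotide variants, half-site ablations and random human genomic background sequences, printed on custom Agilent 4×180K protein-binding microarrays. Arrays were incubated 1 h with ligand-free nuclear receptor dimers in PBS pH 7.4, 2% milk, 0.02% Triton X-100, 1 mM DTT, 0.2 mg/mL BSA and 0.4 mg/ml salmon testes DNA. Antibodies against each partner (one per run) detected binding, and scanned fluorescence was regression-normalized. Binding z-scores use the random background probes as reference.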

In test [2] the test system is LXRa:RXRa (NR concentration 270 nM, RXRa partner concentration 90 nM). An outline of the steps: as §1
The subject of test [3] is LXRa homodimer (NR concentration 270 nM). An outline of the steps: as §1
Test [4] deals with LXRb:RXRa (NR concentration 270 nM, RXRa partner concentration 90 nM). The method in brief: as §1
Test [5] concerns LXRb homodimer (NR concentration 270 nM). An outline of the steps: as §1
Test [6] deals with PPARa:RXRa (NR concentration 270 nM, RXRa partner concentration 90 nM). An outline of the steps: as §1
Test [7] concerns PPARg:RXRa (NR concentration 180 nM, RXRa partner concentration 90 nM). The method in brief: as §1
Test [8] has as its system PPARg:RXRa 270nM:90nM, anti-RXR (NR concentration 270 nM, RXRa partner concentration 90 nM). The method in brief:
as §1

The test system of test [9] is PPARg:RXRa 30nM:10nM, anti-RXR (NR concentration 30 nM, RXRa partner concentration 10 nM). The method in brief: as §1
Test [10] deals with PPARg:RXRa 90nM:30nM, anti-RXR (NR concentration 90 nM, RXRa partner concentration 30 nM). The method in brief:
as §1

Test [11] concerns PPARg:RXRa DBDmut IVT, anti-RXR (DBD mutation: RXRa K156A/R161A, NR concentration 270 nM, RXRa partner concentration 90 nM). The method in brief:
as §1

Test [12] deals with PPARg:RXRa IVT, anti-PPARg (NR concentration 270 nM, RXRa partner concentration 90 nM). The method in brief:
as §1

Test [13] has as its system PPARg DBDmut:RXRa IVT, anti-PPARg (DBD mutation: PPARg1 K132A/R137A, NR concentration 270 nM, RXRa partner concentration 90 nM). An outline of the steps: as §1
For test [14], the system named is PPARg DBDmut IVT, anti-PPARg (DBD mutation: PPARg1 K132A/R137A, NR concentration 270 nM). The method in brief:
as §1

The subject of test [15] is PPARg homodimer (NR concentration 180 nM). An outline of the steps: as §1
Test [16] concerns PXR:RXRa (NR concentration 270 nM, RXRa partner concentration 90 nM). The method in brief: as §1
Test [17] concerns PXR homodimer (NR concentration 270 nM). An outline of the steps:
as §1

The test system of test [18] is RARa:RXR (NR concentration 270 nM, RXRa partner concentration 90 nM). An outline of the steps:
as §1

For test [19], the system named is RARa homodimer (NR concentration 270 nM). The method in brief:
as §1

In test [20] the test system is RARb:RXRa (NR concentration 270 nM, RXRa partner concentration 90 nM). The method in brief: as §1

Regarding TCATATAGGTAAAGGTTAAAGTCGAACGATATGA, the PBM binding z-score in test [1] amounted to 2.25; in test [2], 3.83; in [3], 0.888; in test [4], 2.89; in [5], 0.157; in test [6], 4.34. Moreover, the PBM binding z-score was found to be 5.57 in test [7]; 5.57 in [8]; 5.06 in [9]; 5.73 in test [10]; 3.98 in test [11]; 4.07 in test [12]. For the same sequence, the PBM binding z-score in test [13] was determined as 1.37; in [14], 1.86; in [15], 1.53; in test [16], 2.1; in test [17], 0.481; in test [18] it was 3.21. For the same sequence, the results for the PBM binding z-score in [19] and in test [20] were 1.26 and 2.67, respectively.
Turning to CGTCCAAGGTCATAGCAGGTCAGTGAAGACAGAT, the PBM binding z-score in test [1] is 7.63; in test [2] it was 7.02; in test [3], 3.65; in [4], 5.58; in test [5], 0.842; in test [6] it was 5.85. In addition, the PBM binding z-score amounted to 5.23 in test [7]; 5.24 in test [8]; 2.03 in [9]; 4.17 in [10]; 3.54 in test [11]; 4.67 in test [12]. For the same sequence, the PBM binding z-score in test [13] amounted to 0.604; in test [14], 1.12; in test [15], 3.76; in [16], 6.05; in [17], 2.47; in test [18], 5.07. In addition, the values for the PBM binding z-score in test [19] and in [20] were 1.79 and 5.09, respectively.
TCATATAGGTAGATGCTAGGTGAAAGTCCGATCT: the PBM binding z-score in test [1] was 0.567; in test [2], 0.862; in test [3], 0.165; in test [4], 0.357; in test [5], -0.423; in [6], 0.819. Besides, the PBM binding z-score was found to be 0.568 in [7]; 1.87 in test [8]; 3.53 in test [9]; 2.7 in test [10]; 2.54 in test [11]; 0.996 in test [12]. For the same sequence, the PBM binding z-score in test [13] stood at 0.387; in test [14] it was 0.246; in [15] it was 0.348; in [16] it was 0.415; in test [17], 0.366; in [18], 0.657. Further, the PBM binding z-score in test [19] was 0.534; in test [20], 0.174.
Regarding CGTCCAAGGTCAGAGAGGGCAGTGAATGCCGAGT, the PBM binding z-score in test [1] is 5.26; in [2], 3.77; in test [3], 0.447; in test [4], 2.71; in [5], -0.0412; in [6], 4.26. Besides, the PBM binding z-score in [7] is 2.13; in [8] it was 2.88; in test [9], 0.148; in [10], 1.46; in test [11], 2.19; in [12], 2.6. In addition, the PBM binding z-score in test [13] was -0.519; in test [14] it was -0.66; in [15], 1.84; in test [16] it was 3.91; in [17], 6.38; in test [18], 3.14. The PBM binding z-score is 0.679 in [19] and 4.88 in [20].
For the sequence AGAATGAGGTTATTAAGATCTGGGAATTGCGGTC, the PBM binding z-score in test [1] is 1.76; in test [2], 1.89; in [3], 0.216; in [4], 1.26; in test [5] it was -0.139; in test [6], 2.79. In addition, the PBM binding z-score was found to be 0.924 in test [7]; 1.47 in [8]; 0.36 in test [9]; 0.922 in test [10]; 3.21 in [11]; 1.94 in test [12]. Also, the PBM binding z-score in [13] is 0.564; in test [14], 0.21; in test [15], 0.467; in test [16], 1.16; in test [17], 0.379; in test [18] it was 1.66. For the same sequence, the PBM binding z-score in test [19] is -0.145; in test [20] it was 1.29.
Regarding GCTAGTTGGTCAGTAAAAGGTCTCACACCGGTCG, the PBM binding z-score in test [1] was -0.182; in test [2], -0.0505; in [3] it was -0.00726; in test [4], -0.0991; in [5], -0.275; in test [6] it was 0.0782. Further, the PBM binding z-score in test [7] was 0.203; in test [8] it was 0.834; in test [9] it was -0.473; in [10], 0.379; in test [11], 0.501; in test [12], 0.748. For the same sequence, the PBM binding z-score in [13] was 0.0123; in test [14], -0.176; in test [15], 0.542; in test [16], -0.0714; in test [17], 0.00189; in test [18], 0.298. For the same sequence, the PBM binding z-score in test [19] is -0.00415; in [20], 1.19.
Regarding TCGAGTAGGTTACCAAAGGGGCATTCAGCTTTCT, the PBM binding z-score is 0.363 in [1]; 3.05 in [2]; -0.577 in test [3]; 1.61 in test [4]; -0.557 in [5]; 1.41 in test [6]. For the same sequence, the PBM binding z-score was 0.576 in [7]; 1.33 in test [8]; 0.963 in test [9]; 1.22 in [10]; 3 in test [11]; 2.74 in test [12]. Also, the PBM binding z-score in [13] was 0.155; in [14], 0.119; in test [15] it was 0.4; in test [16] it was 0.735; in [17], -0.508; in test [18] it was 0.81. The PBM binding z-score in test [19] is -0.941; in [20] it was 1.37.

Source of the values: the supplement of paper PMC6555819.
